Data: PubChem BioAssay AID1159580 (chemical genetic matrix, 2015)
Where “and” joins values, the source holds several entries; their conditions need not be identical. Equal values may be shown once. Hit rate of the full screen: of about 5,500 compounds, about 2,000 (36%) were called active. Another 18% or so got no clear call; they are omitted. No stated cut-off is given here; in the data, active means normalized growth mostly below about 0.91 (no sharp cut-off); inconclusive means no clear call, values can overlap the other calls; inactive means mostly above about 0.92. The list shows a part of the results.

Test: chemical genetic growth profiling, strain panel (AID 1159580);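 further: tested at 20 µM; growth read once vehicle control cultures reached saturation at 30 °C; 1 = growth at the plate median or of vehicle wells; lower values mean less growth of the strain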
Details: growth OD

Measured: normalized growth

CNCCC(Oc1ccc(C(F)(F)F)cc1)c1ccccc1 (stereo unspecified)
active: S. cerevisiae deletion strains, locus YLR039C, strain RIC1, active compounds read low 1.41 [resistant] | S. cerevisiae deletion strains, locus YLR262C, strain YPT6, active compounds read low 1.46 [resistant]
inactive: S. cerevisiae deletion strains, locus YJR075W, strain HOC1, active compounds read low 0.985 and 1.01 | S. cerevisiae deletion strains, locus YKL009W, strain mrt4, active compounds read low 0.959 | S. cerevisiae deletion strains, locus YKL068W, active compounds read low 1 | S. cerevisiae deletion strains, locus YKL085W, strain MDH1 (second series), active compounds read low 0.999 | S. cerevisiae deletion strains, locus YKL085W, strain MDH1, active compounds read low 0.999 | S. cerevisiae deletion strains, locus YKL160W, strain elf1, active compounds read low 0.984 | S. cerevisiae deletion strains, locus YKL190W, strain CNB1, active compounds read low 1.01 | S. cerevisiae deletion strains, locus YKR001C, strain vps1, active compounds read low 1.01 | S. cerevisiae deletion strains, locus YKR026C, strain gcn3, active compounds read low 0.983 | S. cerevisiae deletion strains, locus YKR091W, strain srl3, active compounds read low 0.991 | S. cerevisiae deletion strains, locus YLL001W, strain dnm1, active compounds read low 0.979 | S. cerevisiae deletion strains, locus YLL026W, active compounds read low 0.987 | S. cerevisiae deletion strains, locus YLL041C, strain sdh2, active compounds read low 0.988 | S. cerevisiae deletion strains, locus YLR027C, strain aat2, active compounds read low 0.99 | S. cerevisiae deletion strains, locus YLR058C, strain SHM2, active compounds read low 1.01 | S. cerevisiae deletion strains, locus YLR102C, strain apc9, active compounds read low 0.987 | S. cerevisiae deletion strains, locus YLR113W, strain HOG1, active compounds read low 1.01 | S. cerevisiae deletion strains, locus YLR221C, strain rsa3, active compounds read low 0.985 | S. cerevisiae deletion strains, locus YLR258W, strain gsy2, active compounds read low 0.99 | S. cerevisiae deletion strains, locus YLR262C, strain YPT6 (second series), active compounds read low 1.04 | S. cerevisiae deletion strains, locus YLR268W, strain sec22, active compounds read low 0.985 | S. cerevisiae deletion strains, locus YLR320W, strain mms22, active compounds read low 0.968 | S. cerevisiae deletion strains, locus YLR330W, strain CHS5, active compounds read low 1.01 | S. cerevisiae deletion strains, locus YLR342W, strain FKS1 (second series), active compounds read low 0.982 | S. cerevisiae deletion strains, locus YLR342W, strain FKS1, active compounds read low 0.988 | S. cerevisiae deletion strains, locus YLR357W, strain rsc2, active compounds read low 0.977 | S. cerevisiae deletion strains, locus YLR370C, strain arc18, active compounds read low 0.981 | S. cerevisiae deletion strains, locus YLR371W, strain rom2, active compounds read low 0.985 | S. cerevisiae deletion strains, locus YLR384C, strain iki3, active compounds read low 0.97 | S. cerevisiae deletion strains, locus YLR418C, strain cdc73, active compounds read low 0.983 | S. cerevisiae deletion strains, locus YML016C, strain PPZ1, active compounds read low 1.02 | S. cerevisiae deletion strains, locus YML032C, strain rad52, active compounds read low 0.998 | S. cerevisiae deletion strains, locus YML120C, strain ndi1, active compounds read low 0.993 | S. cerevisiae deletion strains, locus YML124C, strain tub3, active compounds read low 0.992 | S. cerevisiae deletion strains, locus YMR058W, strain fet3, active compounds read low 0.99 | S. cerevisiae deletion strains, locus YMR078C, strain ctf18, active compounds read low 0.999 | S. cerevisiae deletion strains, locus YMR125W, strain sto1, active compounds read low 0.989 | S. cerevisiae deletion strains, locus YMR129W, active compounds read low 0.998 | S. cerevisiae deletion strains, locus YMR205C, strain PFK2, active compounds read low 0.967 | S. cerevisiae deletion strains, locus YMR223W, strain ubp8, active compounds read low 0.996 | S. cerevisiae deletion strains, locus YMR231W, strain pep5, active compounds read low 0.992 | S. cerevisiae deletion strains, locus YMR263W, strain SAP30, active compounds read low 0.995 | S. cerevisiae deletion strains, locus YMR307W, strain GAS1, active compounds read low 1.09 | S. cerevisiae deletion strains, locus YNL067W, strain RPL9B, active compounds read low 1.01 | S. cerevisiae deletion strains, locus YNL071W, strain lat1, active compounds read low 0.993 | S. cerevisiae deletion strains, locus YNL128W, strain TEP1, active compounds read low 0.992 and 1.03 | S. cerevisiae deletion strains, locus YNL153C, strain GIM3, active compounds read low 1.01 | S. cerevisiae deletion strains, locus YNL175C, strain NOP13, active compounds read low 1.01 | S. cerevisiae deletion strains, locus YNL183C, strain NPR1, active compounds read low 0.986 | S. cerevisiae deletion strains, locus YNL197C, strain WHI3, active compounds read low 0.979 | S. cerevisiae deletion strains, locus YNL209W, strain ssb2, active compounds read low 1.01 | S. cerevisiae deletion strains, locus YNL224C, strain SQS1, active compounds read low 1.04 | S. cerevisiae deletion strains, locus YNL233W, strain BNI4, active compounds read low 1.01 | S. cerevisiae deletion strains, locus YNL248C, strain rpa49, active compounds read low 0.99 | S. cerevisiae deletion strains, locus YNL250W, strain rad50, active compounds read low 0.996 | S. cerevisiae deletion strains, locus YNL271C, strain bni1, active compounds read low 0.99 | S. cerevisiae deletion strains, locus YNL298W, strain CLA4, active compounds read low 0.988 | S. cerevisiae deletion strains, locus YNL307C, strain MCK1, active compounds read low 0.993 | S. cerevisiae deletion strains, locus YNL322C, strain KRE1 (second series), active compounds read low 0.986 | S. cerevisiae deletion strains, locus YNL322C, strain KRE1, active compounds read low 1 | S. cerevisiae deletion strains, locus YNR049C, strain mso1, active compounds read low 0.987 | S. cerevisiae deletion strains, locus YNR052C, strain pop2, active compounds read low 1 | S. cerevisiae deletion strains, locus YOL006C, strain TOP1, active compounds read low 0.884 | S. cerevisiae deletion strains, locus YOL012C, strain htz1 0.953 | S. cerevisiae deletion strains, locus YOL147C, strain pex11, active compounds read low 0.995 | S. cerevisiae deletion strains, locus YOR001W, strain rrp6, active compounds read low 0.985 | S. cerevisiae deletion strains, locus YOR061W, strain CKA2, active compounds read low 1.01 | S. cerevisiae deletion strains, locus YOR069W, strain VPS5, active compounds read low 0.998 | S. cerevisiae deletion strains, locus YOR070C, strain gyp1, active compounds read low 0.99 | S. cerevisiae deletion strains, locus YOR080W, strain dia2, active compounds read low 0.997 | S. cerevisiae deletion strains, locus YOR083W, strain WHI5 (second series), active compounds read low 0.908 | S. cerevisiae deletion strains, locus YOR083W, strain WHI5, active compounds read low 0.982 | S. cerevisiae deletion strains, locus YOR106W, strain vam3, active compounds read low 0.986 | S. cerevisiae deletion strains, locus YOR136W, strain idh2, active compounds read low 0.99 | S. cerevisiae deletion strains, locus YOR144C, strain elg1, active compounds read low 0.995 | S. cerevisiae deletion strains, locus YOR184W, strain ser1, active compounds read low 1 | S. cerevisiae deletion strains, locus YOR231W, strain MKK1, active compounds read low 1.02 | S. cerevisiae deletion strains, locus YOR265W, strain rbl2, active compounds read low 0.995 | S. cerevisiae deletion strains, locus YOR270C, strain vph1, active compounds read low 0.9 | S. cerevisiae deletion strains, locus YOR290C, strain snf2, active compounds read low 0.981 | S. cerevisiae deletion strains, locus YOR316C, strain cot1, active compounds read low 1 | S. cerevisiae deletion strains, locus YPL051W, strain arl3, active compounds read low 0.992 | S. cerevisiae deletion strains, locus YPL055C, strain LGE1, active compounds read low 1.02 and 1 | S. cerevisiae deletion strains, locus YPL078C, strain atp4, active compounds read low 0.983 | S. cerevisiae deletion strains, locus YPL106C, strain sse1, active compounds read low 0.971 | S. cerevisiae deletion strains, locus YPL240C, strain hsp82, active compounds read low 0.997 | S. cerevisiae deletion strains, locus YPL241C, strain CIN2, active compounds read low 1 | S. cerevisiae deletion strains, locus YPL256C, strain CLN2, active compounds read low 1.06 | S. cerevisiae deletion strains, locus YPR119W, strain clb2, active compounds read low 1 | S. cerevisiae deletion strains, locus YPR141C, strain kar3, active compounds read low 0.999 | S. cerevisiae deletion strains, locus YPR163C, strain tif3, active compounds read low 0.998 | S. cerevisiae deletion strains, locus YPR167C, strain met16, active compounds read low 0.992 | S. cerevisiae deletion strains, strain wtn01, active compounds read low 1.01 | S. cerevisiae strains, strain wild type, active compounds read low 0.998
